# Data reported in PubChem BioAssay AID1159580 (chemical genetic matrix, 2015).
# Hit rate of the full screen: of about 5,500 compounds, about 2,000 (36%) were called active. Roughly 18% stayed inconclusive and do not appear here. The list shows a part of the results. A number with no mark means an inactive call. Cut-off read from the data, not from the text of the source: active = normalized growth mostly below about 0.91 (no sharp cut-off); inconclusive = no clear call, values can overlap the other calls; inactive = mostly above about 0.92.
# Assay: chemical genetic growth profiling, strain panel (AID 1159580);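 note: tested at 20 µM; growth read once vehicle control cultures reached saturation at 30 °C; 1 = growth at the plate median or of vehicle wells; lower values mean less growth of the strain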
# Details: growth OD
# [1] = S. cerevisiae deletion strains, locus YAL013W, strain DEP1, hits give low values
# [2] = S. cerevisiae deletion strains, locus YBR229C, strain ROT2, hits give low values
# [3] = S. cerevisiae deletion strains, locus YCL061C, strain MRC1, hits give low values
# [4] = S. cerevisiae deletion strains, locus YDL101C, strain DUN1, hits give low values
# [5] = S. cerevisiae deletion strains, locus YDR150W, strain NUM1, hits give low values
# [6] = S. cerevisiae deletion strains, locus YEL061C, strain CIN8, hits give low values
# [7] = S. cerevisiae deletion strains, locus YGR078C, strain PAC10, hits give low values
# [8] = S. cerevisiae deletion strains, locus YHR030C, strain SLT2, hits give low values
# [9] = S. cerevisiae deletion strains, locus YHR087W, strain rtc3, hits give low values
# [10] = S. cerevisiae deletion strains, locus YJL187C, strain SWE1, hits give low values
# [11] = S. cerevisiae deletion strains, locus YJR043C, strain POL32, hits give low values
# [12] = S. cerevisiae deletion strains, locus YJR075W, strain HOC1, hits give low values
# [13] = S. cerevisiae deletion strains, locus YKL190W, strain CNB1, hits give low values
# [14] = S. cerevisiae deletion strains, locus YLR039C, strain RIC1, hits give low values
# [15] = S. cerevisiae deletion strains, locus YLR058C, strain SHM2 (second series), hits give low values
# [16] = S. cerevisiae deletion strains, locus YLR085C, strain ARP6, hits give low values
# [17] = S. cerevisiae deletion strains, locus YLR262C, strain YPT6, hits give low values
# [18] = S. cerevisiae deletion strains, locus YML094W, strain GIM5, hits give low values
# [19] = S. cerevisiae deletion strains, locus YMR219W, strain ESC1, hits give low values
# [20] = S. cerevisiae deletion strains, locus YMR263W, strain SAP30, hits give low values
# [21] = S. cerevisiae deletion strains, locus YNL153C, strain GIM3, hits give low values
# [22] = S. cerevisiae deletion strains, locus YNL298W, strain CLA4 (second series), hits give low values
# [23] = S. cerevisiae deletion strains, locus YNL322C, strain KRE1, hits give low values
# [24] = S. cerevisiae deletion strains, locus YNR030W, strain Alg12, hits give low values
# [25] = S. cerevisiae deletion strains, locus YOL006C, strain TOP1, hits give low values
# [26] = S. cerevisiae deletion strains, locus YPL055C, strain LGE1, hits give low values
# [27] = S. cerevisiae deletion strains, locus YPL241C, strain CIN2, hits give low values
# [28] = S. cerevisiae deletion strains, locus YPR135W, strain CTF4, hits give low values
# [29] = S. cerevisiae deletion strains, locus YDL134C, strain PPH21, hits give low values
# [30] = S. cerevisiae deletion strains, locus YMR307W, strain GAS1, hits give low values
compound,measurement,setting,value
COC(=O)Cc1cc(OC)c(OC)cc1[N+](=O)[O-],normalized growth,[1],1.01
same,normalized growth,[2],0.998
same,normalized growth,[3],1.02
same,normalized growth,[4],1.01
same,normalized growth,[5],1.01
same,normalized growth,[6],0.953
same,normalized growth,[7],1.03
same,normalized growth,[8],1.07
same,normalized growth,[9],1.1 [resistant] (active)
same,normalized growth,[10],0.983
same,normalized growth,[11],1
same,normalized growth,[12],0.997
same,normalized growth,[13],0.978
same,normalized growth,[14],1.16
same,normalized growth,[15],0.991
same,normalized growth,[16],0.982
same,normalized growth,[17],1.15
same,normalized growth,[18],0.997
same,normalized growth,[19],1
same,normalized growth,[20],1
same,normalized growth,[21],1.01
same,normalized growth,[22],0.977
same,normalized growth,[23],1.01
same,normalized growth,[24],0.985
same,normalized growth,[25],0.977
same,normalized growth,[26],0.974
same,normalized growth,[27],1.01
same,normalized growth,[28],1.03
same,normalized growth,"S. cerevisiae strains, strain wild type, hits give low values",0.972
COc1ccc([N+](=O)[O-])c(OC)c1C(N)=O,normalized growth,[1],1.02
same,normalized growth,[2],1.03
same,normalized growth,[3],1.06
same,normalized growth,[4],1.06
same,normalized growth,[5],1.04
same,normalized growth,[6],0.995
same,normalized growth,[7],1.04
same,normalized growth,[8],1.11
same,normalized growth,[9],0.964
same,normalized growth,[10],1.02
same,normalized growth,[11],1.06
same,normalized growth,[12],1.02
same,normalized growth,[14],1.03
same,normalized growth,[15],0.997
same,normalized growth,[16],1.03
same,normalized growth,[17],0.989
same,normalized growth,[18],0.98
same,normalized growth,[19],1.02
same,normalized growth,[20],1.02
same,normalized growth,[21],1.04
same,normalized growth,[22],1.02
same,normalized growth,[23],1.01
same,normalized growth,[24],1.03
same,normalized growth,[26],1.01
same,normalized growth,[27],1.02
same,normalized growth,[28],1.12
O=[N+]([O-])c1cnc2ccccn12,normalized growth,[1],1.02
same,normalized growth,[2],1.01
same,normalized growth,[4],1
same,normalized growth,[29],1.03
same,normalized growth,[5],0.964
same,normalized growth,[6],1
same,normalized growth,[7],1.01
same,normalized growth,[8],1.08
same,normalized growth,[9],1.01
same,normalized growth,[10],0.992
same,normalized growth,[11],1.02
same,normalized growth,[12],1.03
same,normalized growth,[13],1.02
same,normalized growth,[14],1.05
same,normalized growth,[15],1.01
same,normalized growth,[16],1.01
same,normalized growth,[17],1.09
same,normalized growth,[18],0.995
same,normalized growth,[19],1.01
same,normalized growth,[20],1.02
same,normalized growth,[30],1.1
same,normalized growth,[21],1.03
same,normalized growth,[22],1.08
same,normalized growth,[23],1.02
same,normalized growth,[24],1.02
same,normalized growth,[26],1.02
same,normalized growth,[27],1.02
same,normalized growth,[28],1.11
c1ccc(-c2ncc3ccccn23)cc1,normalized growth,[1],1.01
same,normalized growth,[2],0.988
same,normalized growth,[3],0.985
same,normalized growth,[4],0.975
same,normalized growth,[29],0.967
same,normalized growth,[5],0.974
same,normalized growth,[6],0.989
same,normalized growth,[7],0.998
same,normalized growth,[8],0.843
same,normalized growth,[9],0.999
same,normalized growth,[11],0.99
same,normalized growth,[12],1.03
same,normalized growth,[13],0.996
same,normalized growth,[14],0.786 (active)
same,normalized growth,[15],0.991
same,normalized growth,[16],0.9
same,normalized growth,[17],0.926
same,normalized growth,[18],0.936
same,normalized growth,[19],1.01
same,normalized growth,[20],0.971
same,normalized growth,[30],0.711
same,normalized growth,[21],0.979
same,normalized growth,[22],0.95
same,normalized growth,[23],1.01
same,normalized growth,[24],0.981
same,normalized growth,[25],0.461 (active)
same,normalized growth,[26],1.03
same,normalized growth,[27],0.928
same,normalized growth,[28],0.753
